# The list is not random: actives were taken first. Their share in the collection is about 0.36%.
# TR SRC2 fluor cs = alters Texas Red total fluorescence, flagging assay interference | TRb/SRC2 Texas Red total fluorescence interference | Potency, µM (top dose mostly 106 µM), without a hit: at the top dose fluorescence change, negative = quenching | hit rate 0.29% among 280,000; active = well fitted curve in either direction with a large enough effect; inconclusive = small, poorly fitted or top-dose-only effect; also: potency is read from the fitted curve at half-maximal effect; % is scaled to controls: 0 for no effect and ±100 for the full control effect
#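 Human TRβ ligand-binding domain (0.6 uM) and Texas Red SRC2 peptide (20 nM) in Tris buffer with 1 uM T3 and 5% DMSO were incubated with pinned compound for 5 hr at ambient temperature. Total fluorescence was computed as S + 2P (555/632 nm).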
# TRb-SRC2 inh = TRbeta-SRC2 interaction inhibition; P10828; TRbeta-SRC2 peptide binding, fluorescence polarization; receptor liganded with 1 µM T3; Potency, µM (highest dose often 106 µM), inactives show top-dose activity change, negative = inhibition, usual class: inhibitors; hit rate 0.065% among 280,000; AID 1469;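 also: potency is read from the fitted curve at half-maximal effect; plate controls were bound peptide for no effect and peptide without receptor for full effect; nearly all actives have a fitted effect of over 50% in size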
# Target sequence (P10828 whole entry, looked up): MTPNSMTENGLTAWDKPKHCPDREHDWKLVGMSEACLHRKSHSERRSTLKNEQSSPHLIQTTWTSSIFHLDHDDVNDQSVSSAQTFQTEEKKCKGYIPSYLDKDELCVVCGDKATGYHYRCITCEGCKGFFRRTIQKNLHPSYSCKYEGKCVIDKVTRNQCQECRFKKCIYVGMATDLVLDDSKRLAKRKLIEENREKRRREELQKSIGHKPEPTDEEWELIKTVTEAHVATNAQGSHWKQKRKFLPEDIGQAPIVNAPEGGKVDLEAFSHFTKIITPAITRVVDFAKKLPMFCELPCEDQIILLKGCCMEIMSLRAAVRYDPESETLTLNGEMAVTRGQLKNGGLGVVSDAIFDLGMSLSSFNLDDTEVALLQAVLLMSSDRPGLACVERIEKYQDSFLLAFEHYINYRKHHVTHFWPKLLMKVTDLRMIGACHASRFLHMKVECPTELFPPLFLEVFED
#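 Polarization signal, normalized between peptide-alone and full complex controls, measured compound effects on T3-liganded human TRb LBD (0.6 uM) binding 20 nM Texas Red SRC2 peptide after 5 hr.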
# CXXC DNA block = MLL CXXC-DNA interaction inhibition. hit rate 0.037% among 290,000. Potency, µM (series often up to 115 µM), inactives show at the highest dose activity change, negative = inhibition, usual class: inhibitors. Q03164. MLL-CXXC / FITC-HOXA9 DNA fluorescence polarization. AID 2662; active = well fitted inhibition curve with a large enough effect in the polarisation, with a control signal flat, not every such curve was filed as active; inconclusive = small, poorly fitted or top-dose-only effect, or effect the other way, or a change in a side signal; inactive = no such curve, though single readings can be large or run the other way; the % refers to the polarisation; also: potency is read from the fitted curve at half-maximal effect
#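 Steps: dispense CXXC domain solution (7 uM) → pin compounds or unlabeled HOX-A9 DNA control → 5 min ambient → add FLSN-HOX-A9 solution (50 nM) → spin → 30 min ambient → fluorescence polarization. Tris pH 7.5/NaCl/DTT/BSA buffer.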
# Menin MLL FP TR = menin-MLL binding inhibition, Texas Red mutant peptide. O00255. Menin + Texas Red MLL mutant peptide, fluorescence polarization. Potency, µM (top dose mostly 61.6 µM), without a hit: at the top dose FP activity change, negative = inhibition, hits mostly inhibitors. hit rate 0.23% among 270,000. AID 1768; active = well fitted inhibition curve with a large enough effect in the polarisation, with a control signal flat, not every such curve was filed as active; inconclusive = small, poorly fitted or top-dose-only effect, or effect the other way, or a change in a side signal; inactive = no such curve, though single readings can be large or run the other way; the % refers to the polarisation; also: potency is read from the fitted curve at half-maximal effect; % of control where 0% means no effect
# Menin-MLL FL inh = inhibitors of human menin-MLL interaction, wild-type MLL peptide; Fluorescence polarization, fluorescein-MLL peptide displacement from menin; 290,000 tested, under 10 active; AID 1766; FP activity change, % at 61.4 µM; active = well fitted curve in the direction sought with a large enough effect in the polarisation, not every such curve was filed as active; inconclusive = small, poorly fitted or top-dose-only effect, or effect the other way, or a change in a side signal; inactive = no such curve, though single readings can be large or run the other way; the % refers to the polarisation; also: % of control where 0% means no effect
# MLL CXXC Fl = inhibitors of human MLL CXXC domain-DNA interaction; Potency, µM (doses to about 345 µM), inactives show at the top dose activity change, negative = inhibition, hits mostly inhibitors; shares compounds with CXXC DNA block; MLL CXXC-DNA binding, fluorescein FP; hit rate 70% among 200; also: potency is read from the fitted curve at half-maximal effect; nearly all actives have a fitted effect of over 80% in size
# MLL CXXC TxRed = MLL CXXC-DNA interaction inhibition, Texas Red FP; Potency, µM (series often up to 345 µM), for the others: at the top dose activity change, negative = inhibition, hits mostly inhibitors; hit rate 40% among 200; MLL CXXC-DNA binding, Texas Red fluorescence polarization; shares compounds with CXXC DNA block; also: potency is read from the fitted curve at half-maximal effect; % is scaled to controls: 0 for no effect and ±100 for the full control effect; nearly all actives have a fitted effect of over 75% in size
# MLL CXXC HTRF = MLL CXXC-DNA interaction inhibition, HTRF readout. shares compounds with CXXC DNA block. MLL CXXC-DNA binding, HTRF, biochemical. Potency, µM (highest dose often 172 µM), without a hit: at the top dose activity change, negative = inhibition, most hits filed as inhibitors. hit rate 30% among 210; also: % is scaled to controls: 0 for no effect and ±100 for the full control effect; nearly all actives have a fitted effect of over 80% in size
# Numbers without * were called inactive; ? = inconclusive; · = not tested or not shown; [ ] = dose if it differs, or a comment. Unless noted, calls follow the shape of the dose curve; as a rule, active = well fitted curve in the direction sought with a large enough effect; inconclusive = small, poorly fitted or top-dose-only effect, or another doubt; inactive = no such curve, though single readings can be large; an effect the other way counts as inactive or inconclusive.
SMILES,TR SRC2 fluor cs,TRb-SRC2 inh,CXXC DNA block,Menin MLL FP TR,Menin-MLL FL inh,MLL CXXC Fl,MLL CXXC TxRed,MLL CXXC HTRF
COc1ccc(NC(=O)C2CCN(c3ccc(Sc4ccc(C)cc4)nn3)CC2)cc1,-25%,4%,·,·,·,·,·,·
C=CCOC(=O)C(=O)/C=C/c1csc2ccccc12,-4%,-4%,?,?,?,6%,?,-12%
O=c1ccc2[n+]([O-])c3ccc(O)cc3oc-2c1,1.6µM*[fluorescent],?,35µM*,·,?,?,2.2µM*,?
CCCCCCCCCCCC(=O)OC,1%[201 µM],-2%[201 µM],·,·,·,·,·,·
CC(/C=C1\NC(=S)NC1=O)=C\c1ccccc1,-2%,-1%,45µM*,-29%,4,0.13µM*,?,53%
